The results in this text go back to PubChem BioAssay (NCATS).

“And” between values parts separate entries of the source, which are not always exact repeats. Equal values may be shown once. Records with an inconclusive call do not appear. The source made the active and inactive calls. Unless noted, calls come from the whole dose curve; as a rule, active = well fitted curve in the direction sought with a large enough effect; inconclusive = small, poorly fitted or top-dose-only effect, or another doubt; inactive = no such curve, though single readings can be large; an effect the other way counts as inactive or inconclusive.

A short description of experiment [1]: AP1 Signaling Pathway (AID 357; active = well fitted curve in either direction with a large enough effect, not every such curve was filed as active;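 note: ME-180 reporter cells stimulated with EGF at its EC50 level; % is set by controls: 0 for no effect and ±100 for the full control effect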). The note with it: ME-180 AP-1-bla reporter, EGF-induced, beta-lactamase ratio, 5 h. In a few lines:
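Modulation of EGF-driven AP-1 transcription was assessed with a beta-lactamase reporter in ME-180 cells. Compound and EC50 EGF were co-incubated 5 hours at 37 °C before 2.5-hour CCF4 loading at room temperature and dual-emission reading.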

Experiment [2] deals with Cytochrome P450 1A2 (Homo sapiens) (UniProt P05177). Kind of experiment: p450-cyp1a2 (AID 410; calls by dose curve;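 note: -100% = full effect of reference inhibitor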). The note with it: recombinant CYP1A2, luciferin-ME demethylation, luminescence; series mostly up to 57 µM. In a few lines: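 Luminescent readout of luciferin formed from Luciferin-ME by human CYP1A2; data normalized against complete inhibition by 57 uM furafylline. Enzyme 20nM, substrate 100uM at Km, 100mM KPO4 buffer, 60 min reaction at room temperature.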
Chain of Cytochrome P450 1A2 (Homo sapiens) (P05177 whole entry, looked up): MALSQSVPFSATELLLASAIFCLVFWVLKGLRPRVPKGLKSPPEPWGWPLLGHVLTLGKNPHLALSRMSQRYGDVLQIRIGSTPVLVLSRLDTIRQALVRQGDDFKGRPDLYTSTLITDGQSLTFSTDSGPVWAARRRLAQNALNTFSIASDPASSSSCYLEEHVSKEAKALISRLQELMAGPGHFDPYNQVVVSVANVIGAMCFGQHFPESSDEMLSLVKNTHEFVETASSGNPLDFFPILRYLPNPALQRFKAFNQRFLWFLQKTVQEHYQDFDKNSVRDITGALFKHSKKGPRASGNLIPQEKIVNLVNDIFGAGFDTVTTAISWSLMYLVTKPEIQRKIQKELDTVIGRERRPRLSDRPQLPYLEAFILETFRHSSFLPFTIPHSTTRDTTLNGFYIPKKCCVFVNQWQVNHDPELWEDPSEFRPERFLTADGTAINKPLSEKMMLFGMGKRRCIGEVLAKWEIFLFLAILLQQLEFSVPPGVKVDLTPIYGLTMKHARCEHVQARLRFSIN

Experiment [3] in a line: NFAT Signaling Pathway (AID 444; active = well fitted curve in either direction with a large enough effect, not every such curve was filed as active;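 note: carbachol stimulus at about its EC50 of 1 µM final; % is set by controls: 0 for no effect and ±100 for the full control effect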). The note with it: Jurkat NFAT-bla M1, carbachol, beta-lactamase ratio, 5 h. In a few lines:
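Jurkat cells with NFAT-driven β-lactamase reporter and co-expressed M1 receptor, stimulated with carbachol (final 1 uM, ~EC50), compound titration, 5 h at 37 °C. CCF4 loaded 1 h at RT; 460/530 nm ratio gave %activity and AC50.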

The nature of experiment [4]: Stat Signaling Pathway (AID 446; active = well fitted curve in either direction with a large enough effect, not every such curve was filed as active;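 note: ME-180 cervical cancer cells given 40 pM IL-6 alongside compound; SIE-controlled beta-lactamase reporter measured as 460/530 nm FRET emission ratio; % is set by controls: 0 for no effect and ±100 for the full control effect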). The note with it: ME-180 SIE beta-lactamase reporter, IL-6 stimulated, 5 h. In a few lines:
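Reporter line: ME-180 cervical carcinoma, SIE-beta-lactamase. Treatment: compound with 40 pM IL-6, 5 hrs, 37 C, in low-serum OPTI-MEM with 10 mM HEPES pH 7.3. Detection: 460/530 nm fluorescence.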

Experiment [5] addresses Glucocorticoid receptor (Homo sapiens) (UniProt P04150). Briefly: GR-GFP Redistribution (AID 450;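 active = compounds whose dose series gives a full or clear partial fitted curve of increased nuclear translocation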; note: potency is the fitted concentration of half-maximal effect). The note with it: U2OS GR-GFP nuclear translocation, laser cytometry, 2 h.
The target is the same in experiment [6]. Briefly: GR-EFC Redistribution (AID 451; calls by dose curve; note: potency is the fitted concentration of half-maximal effect). The note with it: CHO-K1 GR-EFC translocation, beta-gal luminescence, 2 h. In a few lines: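 CHO-K1 cells expressing nuclear EA and GR-ED fragments of b-gal; compounds titrated up to 46 uM final, 2 h at 37 C. GR nuclear translocation read as complemented b-gal luminescence after 1 h RT detection.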
For experiment [7], the target named is 3',5'-cyclic-AMP phosphodiesterase 4B (Homo sapiens) (UniProt Q07343). Briefly: qHTS Assay for Inhibitors of PDE-IV (AID 607; active = well fitted activation curve with a large enough effect in the main read-out, with a control signal flat, not every such curve was filed as active; note: % of control where 0% means no effect). The note with it: HEK293 ACTOne CNG channel cells, membrane potential fluorescence; series mostly up to 22.9 µM. In a few lines:
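Cell-based read-out of cAMP via a modified cyclic nucleotide-gated channel and membrane potential dye (535/590 nm) in HEK293 cells expressing PDE4 endogenously. Compounds tested up to 22.9 uM final; 100 uM RO 20-1724 reference.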
On the technique in general: qHTS replaces the single test concentration by a dilution series.

Experiment [8] concerns the target Pyruvate kinase (Leishmania mexicana) (UniProt Q27686). Kind of experiment: qHTS Validation Assay for Inhibitors of Leishmania Mexicana Pyruvate Kinase (AID 945).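 Note: 0% = DMSO only neutral control wells.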 The note with it: purified L. mexicana pyruvate kinase, enzyme activity, E451W mutant enzyme; series mostly up to 57.5 µM. In a few lines:
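qHTS eight-point titrations against 0.2 nM LmPYK (E451W) in imidazole buffer pH 7.2 with 0.5 mM PEP, 0.1 mM ADP; 1 h, room temperature. Readout: PKLight luminescence, normalized to neutral DMSO wells.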

Experiment [9] has as its target Alpha-galactosidase A (Homo sapiens) (UniProt P06280). Kind of experiment: Counterscreen for Glucocerebrosidase Inhibitors: qHTS Assay for Human alpha-Galactosidase at pH 4.5 (AID 992). Note: 0% is about no effect. The note with it: purified enzyme, fluorogenic substrate; series mostly up to 76.9 µM. In a few lines:
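Quantitative HTS: compounds tested from 0.7 nM up to 77 uM against 2 nM enzyme with 80 uM 4-MU alpha-D-galactopyranoside. The 20 min room-temperature reaction is stopped with 1M NaOH/1M glycine, pH 10.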
For orientation: The purpose of a counterscreen is to sort out artefacts and off-target activity.

Experiment [10] concerns the target alpha-glucosidase (Oryza sativa, rice) (UniProt Q653V4). Kind of experiment: Counterscreen for Glucocerebrosidase Inhibitors: qHTS Assay for Rice alpha-Glucosidase at pH 5.0 (AID 997).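 Note: 0% = full activity with enzyme and -100% = basal without enzyme.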 The following applies: rice alpha-glucosidase enzyme activity; series mostly up to 76.9 µM. In a few lines:
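Rice alpha-glucosidase (4 nM final) with 400 uM 4-methylumbelliferyl-alpha-D-glucopyranoside in citrate buffer pH 5.0, 20 min at room temperature, stopped at pH 10; fluorescence 365/440 nm, compounds 0.7 nM–77 uM, AC50 from Hill fits.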

Experiment [11] in a line: qHTS Assay for Lipid Storage Modulators (AID 1519; calls by dose curve). The note with it: Drosophila S3 cells, BODIPY lipid droplet/cell ratio, laser cytometry, cells loaded with oleic acid; for activity change, negative = inhibition: at 25.7 µM (top of the series). In a few lines:
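Cells seeded at 5,000 per well were treated with compounds over a concentration series and loaded with oleic acid (400 uM, as added). Lipid droplet fluorescence (488 nm excitation, 500-530 nm channel) was read by laser-scanning cytometry and normalized to 20 uM Triacsin C.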

The target of experiment [12] is Ubiquitin carboxyl-terminal hydrolase 1 (Homo sapiens) (UniProt O94782). Briefly: Inhibitors of USP1/UAF1: Pilot qHTS (AID 504865).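 Note: rhodamine fluorescence freed from ubiquitin-rhodamine substrate followed over time; top concentration of the series differs between compounds; % is set by controls: 0 for no effect and ±100 for the full control effect; nearly all actives have a fitted effect of over 35% in size.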 The note with it: purified USP1/UAF1, Ub-rhodamine cleavage fluorescence; series mostly up to 54.9 µM. In a few lines: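 USP1/UAF1 complex (1nM) preincubated with compound 15 min at room temperature, then Ub-Rho substrate (150nM final) added. Fluorescence read kinetically at 480/540 nm, 6 reads every 60 seconds. Buffer: 50mM HEPES pH 7.8, 0.5mM EDTA, 0.1 mg/ml BSA, 1mM TCEP, 0.01% Tween-20.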
Chain of Ubiquitin carboxyl-terminal hydrolase 1 (Homo sapiens) (O94782 whole entry, looked up): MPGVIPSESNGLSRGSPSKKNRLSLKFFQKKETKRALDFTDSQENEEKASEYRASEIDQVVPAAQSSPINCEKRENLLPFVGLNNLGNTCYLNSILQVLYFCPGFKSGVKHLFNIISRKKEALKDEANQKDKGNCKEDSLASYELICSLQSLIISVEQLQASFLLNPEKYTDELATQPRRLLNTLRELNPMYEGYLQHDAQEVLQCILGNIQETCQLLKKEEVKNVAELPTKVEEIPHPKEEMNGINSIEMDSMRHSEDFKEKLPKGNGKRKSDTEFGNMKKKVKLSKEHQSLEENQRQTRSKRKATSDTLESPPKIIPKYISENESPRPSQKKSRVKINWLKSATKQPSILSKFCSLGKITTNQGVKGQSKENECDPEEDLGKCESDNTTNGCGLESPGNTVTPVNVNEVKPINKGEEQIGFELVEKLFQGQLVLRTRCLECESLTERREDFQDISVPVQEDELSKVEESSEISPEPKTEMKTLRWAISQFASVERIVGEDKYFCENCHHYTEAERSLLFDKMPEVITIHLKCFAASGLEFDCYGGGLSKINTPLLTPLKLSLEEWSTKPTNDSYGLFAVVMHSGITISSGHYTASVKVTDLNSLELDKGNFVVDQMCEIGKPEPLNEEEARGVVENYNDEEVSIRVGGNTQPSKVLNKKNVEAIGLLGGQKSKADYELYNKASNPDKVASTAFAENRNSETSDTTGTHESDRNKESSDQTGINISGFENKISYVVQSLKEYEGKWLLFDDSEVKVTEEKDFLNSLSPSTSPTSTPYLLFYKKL

In experiment [13] the target is Mitogen-activated protein kinase 10 (Mus musculus) (UniProt Q61831). Briefly: JNK3 AlphaScreen Assay (AID 530; active = well fitted curve in either direction with a large enough effect, not every such curve was filed as active;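 note: kinase came from lysate of stimulated human HepG2 cells; signal reports phosphorylation of biotinylated GST-cJun 1-79 at Ser73 with 10 µM ATP; % is set by controls: 0 for no effect and ±100 for the full control effect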). The following applies: JNK3 lysate, c-Jun phosphorylation; series mostly up to 57.1 µM. In a few lines: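 Pre-activated (IL-1β/TNFα) JNK3 in HepG2 lysates phosphorylates biotin-GST-cJun(1-79), 10 uM ATP; anti-phospho-cJun(Ser73) AlphaScreen read at room temperature, pH 7.6 Tris buffer. Compounds pre-incubated 15 min as titrations.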

Experiment [14] addresses ATP-dependent 6-phosphofructokinase (Trypanosoma brucei brucei) (UniProt O15648). Briefly: qHTS Assay to Find Inhibitors of T. brucei phosphofructokinase: hit validation (AID 492961). The following applies: T. brucei PFK, ADP-Glo luminescence; series mostly up to 24.3 µM. In a few lines:
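Compounds titrated; %activity normalized to 0x and 1x enzyme controls, curve-fitted. Readout: ADP-Glo luminescence after 45 min room-temperature reaction of 1.25 nM PFK, 0.1 mM ATP, 0.5 mM F6P, pH 8.0.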

Experiment [15] deals with Luciferin 4-monooxygenase (Photinus pyralis) (UniProt P08659). Briefly: Biochemical firefly luciferase enzyme assay for NPC (AID 624030).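 Note: purified P. pyralis luciferase at 10 nM with luciferin and ATP substrate; 0% = DMSO and -100% = full luciferase inhibition by PTC124 control; nearly all actives have a fitted effect of over 70% in size.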 The following applies: purified P. pyralis luciferase, luminescence, 5 min; series mostly up to 58.6 µM. In a few lines: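 Purified P. pyralis luciferase at 10 nM in 50 mM Tris Acetate (final), luminescence read within 5 minutes of enzyme addition to compounds. Activity normalised to PTC124 versus DMSO; concentration-response curves classed by r2, magnitude and activity.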
Chain of Luciferin 4-monooxygenase (Photinus pyralis) (P08659 whole entry, looked up): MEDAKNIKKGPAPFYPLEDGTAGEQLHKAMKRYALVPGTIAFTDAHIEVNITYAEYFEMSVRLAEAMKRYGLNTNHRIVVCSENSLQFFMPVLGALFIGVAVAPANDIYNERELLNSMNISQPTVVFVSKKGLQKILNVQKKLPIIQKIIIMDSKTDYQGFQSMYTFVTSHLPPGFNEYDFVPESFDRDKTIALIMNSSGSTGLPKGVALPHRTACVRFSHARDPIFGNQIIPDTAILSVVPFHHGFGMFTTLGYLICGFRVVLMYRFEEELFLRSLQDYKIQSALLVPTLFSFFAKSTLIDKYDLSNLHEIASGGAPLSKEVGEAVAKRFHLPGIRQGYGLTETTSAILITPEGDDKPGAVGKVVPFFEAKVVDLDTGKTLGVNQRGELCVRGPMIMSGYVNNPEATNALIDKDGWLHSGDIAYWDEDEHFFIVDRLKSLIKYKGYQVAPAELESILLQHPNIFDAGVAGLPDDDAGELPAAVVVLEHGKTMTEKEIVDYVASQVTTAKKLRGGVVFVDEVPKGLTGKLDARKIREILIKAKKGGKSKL

Experiment [16] can be described thus: qHTS profiling for inhibitors of Plasmodium falciparum proliferation (AID 504749).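 Note: 0% = DMSO vehicle and full inhibition = artemisinin control; nearly all actives have a fitted effect of over 60% in size.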 The note with it: P. falciparum in erythrocytes, SYBR Green DNA, 72 h, at 28.7 µM (top of the series). In a few lines:
(§1)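 P. falciparum-infected erythrocytes (0.3% parasitemia, 2.5% hematocrit) incubated with compound 72 h at 37 C, 5% CO2. Parasite DNA detected by SYBR Green after lysis, overnight at room temperature; normalised to 0.29 uM artemisinin and DMSO.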

The subject of the next experiment is AS120. Described as above. The note with it: P. falciparum in erythrocytes, SYBR Green DNA, 72 h; series mostly up to 28.7 µM. In a few lines: as §1
A further experiment concerns CP238. The description is as above. The note with it: P. falciparum in erythrocytes, SYBR Green DNA, 72 h; series mostly up to 12.8 µM. In a few lines:
as §1

In the next experiment the test system is CP265. The description is as above. The following applies: P. falciparum in erythrocytes, SYBR Green DNA, 72 h; series mostly up to 12.8 µM. In a few lines:
as §1

Another experiment deals with FAB9. The experiment is described as above. The following applies: P. falciparum in erythrocytes, SYBR Green DNA, 72 h; series mostly up to 12.8 µM. In a few lines: as §1
[17] abbreviates: measured here: cell count channel max response.
[18] abbreviates: measured here: lipid channel max response.

Chain of 3',5'-cyclic-AMP phosphodiesterase 4B (Homo sapiens) (Q07343 whole entry, looked up): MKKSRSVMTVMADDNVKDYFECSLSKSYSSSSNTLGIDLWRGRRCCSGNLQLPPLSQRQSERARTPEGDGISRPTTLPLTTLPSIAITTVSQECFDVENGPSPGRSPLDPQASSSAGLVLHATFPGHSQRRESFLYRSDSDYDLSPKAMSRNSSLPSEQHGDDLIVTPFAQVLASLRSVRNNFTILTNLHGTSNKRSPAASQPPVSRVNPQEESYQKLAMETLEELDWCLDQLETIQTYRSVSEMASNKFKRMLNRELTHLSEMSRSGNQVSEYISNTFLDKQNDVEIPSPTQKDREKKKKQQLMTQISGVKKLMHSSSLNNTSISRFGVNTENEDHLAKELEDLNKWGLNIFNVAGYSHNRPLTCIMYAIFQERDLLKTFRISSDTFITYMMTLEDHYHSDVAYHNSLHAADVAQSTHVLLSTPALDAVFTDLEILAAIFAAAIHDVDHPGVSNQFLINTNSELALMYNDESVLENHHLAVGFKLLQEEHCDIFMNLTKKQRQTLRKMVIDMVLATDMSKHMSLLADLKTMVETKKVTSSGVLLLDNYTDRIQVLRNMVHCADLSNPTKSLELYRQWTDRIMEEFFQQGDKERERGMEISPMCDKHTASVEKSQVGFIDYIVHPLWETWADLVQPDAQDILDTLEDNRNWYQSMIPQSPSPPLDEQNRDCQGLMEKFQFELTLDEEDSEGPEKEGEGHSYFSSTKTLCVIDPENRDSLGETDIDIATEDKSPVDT
Chain of Glucocorticoid receptor (Homo sapiens) (P04150 whole entry, looked up, the tested form may be a part): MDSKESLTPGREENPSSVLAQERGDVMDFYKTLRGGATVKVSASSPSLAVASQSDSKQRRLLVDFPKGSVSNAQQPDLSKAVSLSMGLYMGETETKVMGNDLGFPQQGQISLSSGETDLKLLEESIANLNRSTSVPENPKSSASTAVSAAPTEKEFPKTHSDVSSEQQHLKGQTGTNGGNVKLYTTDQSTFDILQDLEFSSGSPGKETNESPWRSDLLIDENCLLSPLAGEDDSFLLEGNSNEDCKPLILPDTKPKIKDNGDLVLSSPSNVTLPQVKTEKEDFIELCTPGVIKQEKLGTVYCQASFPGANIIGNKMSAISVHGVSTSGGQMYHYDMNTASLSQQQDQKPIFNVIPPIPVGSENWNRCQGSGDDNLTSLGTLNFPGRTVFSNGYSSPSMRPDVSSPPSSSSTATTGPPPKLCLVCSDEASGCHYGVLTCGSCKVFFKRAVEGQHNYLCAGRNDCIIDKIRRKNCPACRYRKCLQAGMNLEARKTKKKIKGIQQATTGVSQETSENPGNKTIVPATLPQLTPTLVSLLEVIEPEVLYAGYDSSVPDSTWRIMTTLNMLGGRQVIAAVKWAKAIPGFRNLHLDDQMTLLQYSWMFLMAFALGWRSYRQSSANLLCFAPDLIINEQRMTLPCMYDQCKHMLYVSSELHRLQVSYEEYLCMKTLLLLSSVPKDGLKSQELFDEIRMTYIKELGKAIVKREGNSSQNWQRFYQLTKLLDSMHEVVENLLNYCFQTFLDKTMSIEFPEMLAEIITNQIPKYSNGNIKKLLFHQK
Chain of Pyruvate kinase (Leishmania mexicana) (Q27686 2-499 E452W): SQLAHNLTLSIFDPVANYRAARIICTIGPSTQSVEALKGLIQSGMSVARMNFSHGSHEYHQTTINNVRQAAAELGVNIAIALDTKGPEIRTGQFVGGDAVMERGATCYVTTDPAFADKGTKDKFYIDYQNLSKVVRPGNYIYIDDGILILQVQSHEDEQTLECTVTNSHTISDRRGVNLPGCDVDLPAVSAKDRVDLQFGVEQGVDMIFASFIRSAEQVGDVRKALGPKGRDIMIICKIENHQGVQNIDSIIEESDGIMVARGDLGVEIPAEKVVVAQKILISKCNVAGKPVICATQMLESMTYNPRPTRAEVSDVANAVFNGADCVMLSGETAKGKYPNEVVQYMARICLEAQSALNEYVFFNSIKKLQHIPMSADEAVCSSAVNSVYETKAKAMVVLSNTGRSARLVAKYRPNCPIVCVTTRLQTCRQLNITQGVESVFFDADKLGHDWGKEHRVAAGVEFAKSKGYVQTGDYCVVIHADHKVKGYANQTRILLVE
Chain of Alpha-galactosidase A (Homo sapiens) (P06280 whole entry, looked up): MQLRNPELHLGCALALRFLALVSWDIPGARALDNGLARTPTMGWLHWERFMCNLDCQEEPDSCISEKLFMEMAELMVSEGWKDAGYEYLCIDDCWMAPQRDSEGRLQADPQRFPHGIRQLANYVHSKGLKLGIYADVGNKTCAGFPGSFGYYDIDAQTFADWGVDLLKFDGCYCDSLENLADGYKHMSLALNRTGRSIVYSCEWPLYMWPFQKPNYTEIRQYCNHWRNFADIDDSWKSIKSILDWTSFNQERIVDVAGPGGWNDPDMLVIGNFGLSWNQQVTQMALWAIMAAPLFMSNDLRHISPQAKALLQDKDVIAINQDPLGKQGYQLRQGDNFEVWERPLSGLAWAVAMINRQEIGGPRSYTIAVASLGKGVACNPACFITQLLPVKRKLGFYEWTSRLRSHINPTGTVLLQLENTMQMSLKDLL
Chain of ATP-dependent 6-phosphofructokinase (Trypanosoma brucei brucei) (O15648 whole entry, looked up): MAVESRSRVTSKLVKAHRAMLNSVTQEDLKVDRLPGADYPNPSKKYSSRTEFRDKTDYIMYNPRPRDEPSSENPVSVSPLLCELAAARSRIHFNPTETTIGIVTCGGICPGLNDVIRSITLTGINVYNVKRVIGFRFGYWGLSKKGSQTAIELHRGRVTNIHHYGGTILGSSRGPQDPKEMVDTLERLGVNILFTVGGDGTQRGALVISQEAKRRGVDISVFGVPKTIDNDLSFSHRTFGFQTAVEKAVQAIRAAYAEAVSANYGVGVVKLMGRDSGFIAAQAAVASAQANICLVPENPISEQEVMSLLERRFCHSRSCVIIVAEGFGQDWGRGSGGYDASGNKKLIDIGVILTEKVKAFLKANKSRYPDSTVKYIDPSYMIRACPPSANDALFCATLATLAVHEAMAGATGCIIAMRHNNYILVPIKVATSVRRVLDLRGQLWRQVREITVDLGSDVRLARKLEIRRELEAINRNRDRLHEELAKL

As for `COc1ccc([C@H]2Sc3ccccc3N(CCN(C)C)C(=O)[C@H]2OC(C)=O)cc1`, the activity change, negative = inhibition was -10.4% (inactive) in experiment [1] (at 17.2 µM (top of the series)); -3.25% (inactive) in experiment [1] (at 38 µM (top of the series)); -5.79% (inactive) in [3] (at 17.2 µM (top of the series)); -3.5% (inactive) in experiment [3] (at 38 µM (top of the series)); -1.07% (inactive) in experiment [11]. In addition, the Potency result in experiment [2], in experiment [7] and in experiment [12] was “inactive” each time. Moreover, the activity, negative = inhibition was -1.38% (inactive) in experiment [4] (at 17.2 µM (top of the series)) and 7.22% (inactive) in experiment [4] (at 38 µM (top of the series)). Further, the Potency in [5] was > 46 µM (inactive) and > 20.6 µM (inactive); in experiment [6] it was > 46 µM (inactive) and > 20.6 µM (inactive). The compound was classed as inactive in experiment [8], in experiment [9] and in experiment [10]. The values for the max response in experiment [11] (setting [17]) and in [11] (setting [18]) were 7.03% and 9.95%, respectively.

On to `CC[C@]1(C)CC(=O)NC1=O`, for which the activity change, negative = inhibition is 1.25% (inactive) in experiment [1] (at 17.2 µM (top of the series)); 0.0779% (inactive) in [1] (at 38 µM (top of the series)); 5.72% (inactive) in experiment [3] (at 17.2 µM (top of the series)); 0.552% (inactive) in experiment [3] (at 38 µM (top of the series)); 0.986% (inactive) in experiment [11]. The Potency entry (in experiment [2]; in [13]; in [7]; in [12]; in the experiment on AS120; in the experiment with CP238) was “inactive” in each case. Further, the Potency result in the experiment on CP265 and with FAB9 was “inactive” each time. Also, the activity, negative = inhibition was 2.02% (inactive) in [4] (at 17.2 µM (top of the series)), 10.7% (inactive) in experiment [4] (at 38 µM (top of the series)), 10.6% (inactive) in experiment [16] (parasite line A) and 5.48% (inactive) in [16] (parasite line B). In addition, the Potency is > 46 µM (inactive) and > 20.6 µM (inactive) in experiment [5]; > 46 µM (inactive) and > 20.6 µM (inactive) in [6]. Besides, the result in experiment [8], in [9], in experiment [10], in [14] and in experiment [15] was inactive. Further, the results for the max response in [11] (setting [17]) and in [11] (setting [18]) were 2.27% and 7.01%, respectively.
